About 79,000 compounds went through this panel and 15% of them were active in at least one assay; those are over-represented in the sample as a whole. The source made the active and inactive calls. Cut-off read from the data, not from the text of the source: active = growth inhibition above about 70%; inactive = the rest.
Tests used:
[1] = NCI Yeast Anticancer Drug Screen. Data for the wt1 strain (AID 149);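 note: 0% = growth of vehicle-treated wt1 cultures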; conditions: S. cerevisiae wt1 strain (SPY 50644) growth inhibition, hits give high values
Method in brief: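 Yeast wt1 strain exposed to compounds; growth inhibition measured relative to vehicle-treated controls.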

[2] = NCI Yeast Anticancer Drug Screen. Data for the rad50EPP+ strain (AID 151);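 note: 0% = growth of vehicle-treated control cultures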; conditions: S. cerevisiae rad50 mutant strain, hits give high values
Method in brief: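 One strain with a rad50 alteration (rad50EPP+) was compound-treated, its growth then compared to that of vehicle controls.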

[3] = NCI Yeast Anticancer Drug Screen. Data for the mgt1 strain (AID 153); conditions: S. cerevisiae mgt1 mutant growth inhibition, hits give high values
Method in brief: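 After exposure of the mgt1 yeast mutant to compound, growth was measured and reported as inhibition compared with vehicle controls.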

[4] = NCI Yeast Anticancer Drug Screen. Data for the rad50 strain (AID 155);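 note: 0% = growth of vehicle-only cultures of the same strain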; conditions: S. cerevisiae rad50 strain growth inhibition, hits give high values
Method in brief: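 Yeast carrying a defined DNA repair defect were exposed to test compounds, and growth was compared with vehicle-treated controls to give percent inhibition.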

[5] = NCI Yeast Anticancer Drug Screen. Data for the mec2-1 strain (AID 157); conditions: S. cerevisiae mec2-1 strain, hits give high values
Method in brief: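 Test agents were screened against the mec2-1 yeast strain, with defined DNA repair or cell cycle alteration. Growth was scored as inhibition against vehicle-only controls.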

[6] = NCI Yeast Anticancer Drug Screen. Data for the rad14 strain (AID 159);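 note: 0% = growth of vehicle-treated control cultures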; conditions: S. cerevisiae rad14 strain growth inhibition, hits give high values
Method in brief: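 Yeast cells carrying a defined DNA-repair defect were exposed to compounds, and growth inhibition was calculated relative to vehicle-treated control cultures.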

[7] = NCI Yeast Anticancer Drug Screen. Data for the sgs1 mgt1 strain (AID 161);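 note: 0% = growth of cultures given vehicle only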; conditions: S. cerevisiae sgs1 mgt1 strain, hits give high values
Method in brief: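 Test agents were incubated with a DNA-repair-mutant yeast strain. Growth was then read and compared against vehicle-treated controls.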

[8] = NCI Yeast Anticancer Drug Screen. Data for the CLN2oe strain (AID 163);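 note: 0% = growth of vehicle-only control cultures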; conditions: S. cerevisiae CLN2oe strain, hits give high values
Method in brief: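 Here, growth inhibition in a cell-cycle-altered yeast strain after compound exposure was quantified against vehicle control growth.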

[9] = NCI Yeast Anticancer Drug Screen. Data for the cln2 rad14 strain (AID 165);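 note: 0% = growth equal to vehicle treated cultures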; conditions: S. cerevisiae cln2 rad14 strain, hits give high values
Method in brief: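 Growth of compound-exposed yeast (cln2 rad14 genotype) measured and expressed as inhibition relative to vehicle.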

[10] = NCI Yeast Anticancer Drug Screen. Data for the bub3 strain (AID 167); conditions: S. cerevisiae bub3 mutant strain, hits give high values
Method in brief: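 Compounds were applied to a genetically altered yeast strain carrying a cell-cycle control defect. Growth inhibition was scored against vehicle-treated controls.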

[11] = NCI Yeast Anticancer Drug Screen. Data for the wt2 strain (AID 169);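 note: 0% = growth of vehicle-treated yeast cultures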; conditions: S. cerevisiae wt2 strain growth inhibition, hits give high values
Method in brief: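 Genetically defined yeast strains from a DNA-repair/cell-cycle panel were used. Compound-exposed yeast growth was measured, and the inhibition was calculated relative to vehicle treatment.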

[12] = NCI Yeast Anticancer Drug Screen. Data for the mlh1 strain (AID 171);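 note: 0% = growth of vehicle-treated control cultures of the same strain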; conditions: S. cerevisiae mlh1 strain growth inhibition, hits give high values
Method in brief: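 Here the genetically defined yeast mutant is grown with each compound, and the extent to which its growth falls below that of vehicle-exposed cells is reported.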

[13] = NCI Yeast Anticancer Drug Screen. Data for the sgs1 strain (AID 173);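 note: 0% = growth of vehicle-only control cultures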; conditions: S. cerevisiae sgs1 mutant, hits give high values
Method in brief: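 Relative growth inhibition, referenced to vehicle, was determined in a yeast strain with a defined alteration affecting DNA damage repair or cell cycle control after compound exposure.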

[14] = NCI Yeast Anticancer Drug Screen. Data for the mlh1 rad18 strain (AID 175); conditions: S. cerevisiae mlh1 rad18 strain growth inhibition, hits give high values
Method in brief: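 In this whole-cell yeast screen, a strain with altered DNA damage repair is challenged with compound, and its growth is measured against matched vehicle-treated controls.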

[15] = NCI Yeast Anticancer Drug Screen. Data for the rad18 strain (AID 177); conditions: S. cerevisiae rad18 mutant growth inhibition, hits give high values
Method in brief: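 Screen uses a yeast strain with a defined lesion in DNA damage repair; compound effect is read as loss of growth compared to untreated vehicle cultures.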

[16] = NCI Yeast Anticancer Drug Screen. Data for the rad52 strain (AID 147);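 note: 0% = growth of vehicle-treated control cultures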; conditions: S. cerevisiae rad52 mutant growth inhibition, hits give high values
Method in brief: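 Measured: yeast growth inhibition. System: strain with a defined DNA damage repair alteration. Reference: vehicle-treated control cultures.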

[17] = at 5.0 µM (retest, dose inferred, filed as 0.5)
[18] = at 50.0 µM (retest, dose inferred, filed as 5.0)

Measured: growth inhibition

COC(=O)C1=C(C)NC(C)=C(C(=O)OC)C1c1cccc(/[N+]([O-])=C/c2ccccc2)c1
inactive: [1]; at 1.2 µM 2% | [1]; at 3.7 µM 4% | [1]; at 11.0 µM 8% | [1]; at 33.0 µM 18% | [1]; at 100.0 µM 50% | [2]; at 1.2 µM -1% | [2]; at 3.7 µM -3% | [2]; at 11.0 µM -4% | [2]; at 33.0 µM 1% | [2]; at 100.0 µM 15% | [3]; at 1.2 µM 1% | [3]; at 3.7 µM 4% | [3]; at 11.0 µM 13% | [3]; at 33.0 µM 33% | [4]; at 1.2 µM -3% | [4]; at 3.7 µM -9% | [4]; [17] 11% | [4]; at 11.0 µM -9% | [4]; at 33.0 µM 29% | [4]; [18] 35% | [4]; at 50.0 µM 64.8% | [5]; at 1.2 µM 3% | [5]; at 3.7 µM 5% | [5]; [17] 11% | [5]; at 11.0 µM 13% | [5]; at 33.0 µM 34% | [5]; [18] 25% | [5]; at 50.0 µM 40.5% | [6]; at 1.2 µM 2% | [6]; at 3.7 µM 4% | [6]; at 11.0 µM 16% | [6]; at 33.0 µM 34% | [7]; [17] 51% | [7]; [18] 50% | [7]; at 50.0 µM 51.1% | [8]; at 1.2 µM 4% | [8]; at 3.7 µM 6% | [8]; at 11.0 µM 13% | [8]; at 33.0 µM 33% | [9]; [17] 6% | [9]; [18] 33% | [9]; at 50.0 µM 44.8% | [10]; at 1.2 µM 1% | [10]; at 3.7 µM 4% | [10]; [17] 43% | [10]; at 11.0 µM 10% | [10]; at 33.0 µM 30% | [10]; at 50.0 µM 59.6% | [11]; at 1.2 µM 0% | [11]; at 3.7 µM 1% | [11]; at 11.0 µM 8% | [11]; at 33.0 µM 32% | [12]; at 1.2 µM 3% | [12]; at 3.7 µM 3% | [12]; at 11.0 µM 12% | [12]; at 33.0 µM 39% | [13]; at 1.2 µM 1% | [13]; at 3.7 µM 5% | [13]; at 11.0 µM 12% | [14]; [17] 4% | [14]; [18] 40% | [14]; at 50.0 µM 66% | [15]; at 1.2 µM 2% | [15]; at 3.7 µM 7% | [15]; at 11.0 µM 17% | [15]; at 33.0 µM 48%
active: [3]; at 100.0 µM 96% | [4]; at 100.0 µM 83% | [5]; at 100.0 µM 83% | [6]; at 100.0 µM 92% | [8]; at 100.0 µM 74% | [10]; [18] 79% | [10]; at 100.0 µM 91% | [11]; at 100.0 µM 95% | [12]; at 100.0 µM 96% | [13]; at 33.0 µM 71% | [13]; at 100.0 µM 96% | [15]; at 100.0 µM 93%

[O-][n+]1c2ccc(O)cc2nc2ccc(Br)cc21
active: [16]; at 33.0 µM 83% | [16]; at 100.0 µM 85% | [2]; at 33.0 µM 75% | [2]; at 100.0 µM 77% | [3]; at 33.0 µM 85% | [3]; at 100.0 µM 87% | [4]; at 33.0 µM 87% | [4]; [18] 96% | [4]; at 50.0 µM 88.5% | [4]; at 100.0 µM 87% | [5]; [18] 81% | [5]; at 50.0 µM 78.8% | [6]; at 100.0 µM 81% | [7]; [18] 86% | [9]; [18] 88% | [10]; at 33.0 µM 78% | [10]; [18] 74% | [10]; at 50.0 µM 84% | [10]; at 100.0 µM 70% | [11]; at 100.0 µM 80% | [12]; at 33.0 µM 75% | [12]; at 100.0 µM 84% | [13]; at 33.0 µM 74% | [13]; at 100.0 µM 84% | [14]; [18] 93% | [14]; at 50.0 µM 92.2% | [15]; at 33.0 µM 90% | [15]; at 100.0 µM 90%
inactive: [16]; at 1.2 µM 1% | [16]; at 3.7 µM 16% | [16]; at 11.0 µM 42% | [2]; at 1.2 µM 6% | [2]; at 3.7 µM 20% | [2]; at 11.0 µM 55% | [3]; at 1.2 µM 4% | [3]; at 3.7 µM 21% | [3]; at 11.0 µM 46% | [4]; at 1.2 µM 2% | [4]; at 3.7 µM 18% | [4]; [17] 36% | [4]; at 11.0 µM 56% | [5]; at 1.2 µM -1% | [5]; at 3.7 µM 12% | [5]; [17] 2% | [5]; at 11.0 µM 25% | [5]; at 33.0 µM 49% | [5]; at 100.0 µM 61% | [6]; at 1.2 µM 2% | [6]; at 3.7 µM 7% | [6]; at 11.0 µM 29% | [6]; at 33.0 µM 67% | [7]; [17] 30% | [7]; at 50.0 µM 65% | [9]; [17] 16% | [9]; at 50.0 µM 49% | [10]; at 1.2 µM 5% | [10]; at 3.7 µM 16% | [10]; [17] 32% | [10]; at 11.0 µM 41% | [11]; at 1.2 µM 3% | [11]; at 3.7 µM -40% | [11]; at 11.0 µM 25% | [11]; at 33.0 µM 60% | [12]; at 1.2 µM 2% | [12]; at 3.7 µM 15% | [12]; at 11.0 µM 29% | [13]; at 1.2 µM 4% | [13]; at 3.7 µM 8% | [13]; at 11.0 µM 28% | [14]; [17] 50% | [15]; at 1.2 µM 5% | [15]; at 3.7 µM 21% | [15]; at 11.0 µM 57%
